Measured values: PubChem BioAssay AID1063 (University of Pittsburgh Molecular Library Screening Center, 2008)
The campaign covered roughly 200,000 compounds. About 18,000 (9%) were called active. The full list was thinned out, with actives kept by preference. Unmarked numbers belong to inactive results. Rule as the data show it: active = inhibition above about 50%; inactive = the rest.

Assay: antileishmanial activity against promastigotes – primary screen (AID 1063);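 also: promastigotes grown with compound for 44 hours at 28 °C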
Conditions: Leishmania major promastigotes, resazurin fluorescence viability; at 10 µM; stronger effect = higher value

SMILES | inhibition
CNP1(NC)=Nc2nn(-c3ccccc3)c(N)c2C(c2ccccc2)=N1 | -6.36%
CNC(=S)N/N=C1\C2CN3CCN(C2)CC1(c1ccccc1)C3 | -5.87%
COC(=O)COc1cc(C)cc2oc(=O)c3c(c12)CCCC3 | -6.35%
CN1CCC(N(C)Cc2cccnc2)CC1 | -2.3%
N#CC1=C(N)Oc2c(c(=O)oc3ccccc23)C1c1ccccc1OC(=O)c1cccs1 (stereo not given) | 8.6%
COc1ccccc1N=C1SCCCN1C | -5.49%
O=c1c2ccccc2nc(-c2ccccc2)n1-c1ccccn1 | -4.66%
O=c1[nH]c(=S)n(C2CC2)c(O)c1/C=N/N1CCOCC1 | -5.26%
C=CCN(CC=C)C(=O)Nc1ccc(OCC)cc1 | -9.24%
CCC(=O)CC(c1ccc([N+](=O)[O-])cc1)c1c(O)c2ccccc2oc1=O (stereo not given) | -15.5%
CC(C)(C)c1ccc(OC(=O)N2CCCCC2)cc1 | -10.5%
c1ccc2sc(C3CCCNC3)nc2c1 (stereo not given) | 31.9%
O=C(Cn1c(=O)n(CC2CS2)c2ccccc21)N1CCCCC1 (stereo not given) | 2.59%
CCOC(=O)c1c(N)n(CCN2CCOCC2)c2nc3ccccc3nc12 | 24.6%
CN1CCN(Cc2ccc(OC(F)(F)F)cc2)CC1 | 90.4% (active)
Cc1ccc(-c2nc3ccccc3c(=O)n2-c2ccc(Br)cn2)cc1 | 3.21%
CC(C)CN1CCN(Cc2ccccc2C(F)(F)F)CC1CCO (stereo not given) | 1.28%
c1cc2c(cc1CCNC1CCCCCC1)OCO2 | 95.2% (active)
Cc1ccc(-n2c(-c3ccc([N+](=O)[O-])cc3)nc3ccccc3c2=O)cc1 | 0.86%
Cc1ccc(-n2c(C)cc(/C=C3\C(=O)NC(=O)N(C)C3=O)c2C)cc1C | 58% (active)

SMILES | inhibition
CC(C)(C)[C@]1(O)C[C@@H]2OC(=O)C[C@@]23C(=O)O[C@@H]2OC(=O)[C@H](O)[C@]213 | -6.51%
Cc1cc(C)cc(NC(=S)NC2CC3CCCC(C2)N3Cc2cccs2)c1 (stereo not given) | 87.3% (active)
CC(C)(C)c1ccc(CN2C(=O)CN=C(c3ccccc3)c3ccccc32)cc1 | 97.3% (active)
CC1CCCCN1Cc1cccnc1 (stereo not given) | -6.9%
CCOC(=O)C1(CCc2ccccc2)CCN(Cc2ccco2)CC1 | 9%
N[C@@H](Cc1c[nH]c2ccccc12)c1nnc(SCc2c(F)cccc2Cl)o1 | -1.59%
Cc1cccc(OP(=O)(Oc2cccc(C)c2)OC(c2ccccc2)C(F)(F)F)c1 (stereo not given) | 57.8% (active)
CCOC(=O)c1c(N)n(Cc2ccccc2)c2nc3ccccc3nc12 | 100% (active)
O=C(O)CCn1cc(C=C2C(=O)NC(=S)NC2=O)c(-c2cccc(Br)c2)n1 | -7.24%
N#Cc1ccc(Cn2cc(C(=O)c3ccco3)c3ccccc32)cc1 | 93.3% (active)
O=C(COC(=O)c1ccccc1)Nc1ccc(Cl)cc1C(=O)c1ccccc1 | -3.5%
C[N+]12CN3CN(CN(C3)C1)C2 | 93.8% (active)
CCOCCc1c(O)[nH]c(=S)[nH]c1=O | -2.27%
COC(=O)C(O)(c1ccc(NC(=O)c2ccco2)c(OC)c1)C(F)(F)F (stereo not given) | -2.15%
O=C(OCCN1CCOCC1)C1(c2ccccc2)CCCC1 | 1.57%
CN(C)C(=O)Oc1ccc(OCc2cccc[n+]2C)cc1 | -6.21%
CC(c1ccccc1)(c1ccccc1)c1ccncc1 | 19.2%
CC1=CC(=Cc2sc3ccccc3[n+]2C)C=C(C)O1 | 100% (active)
O=C(CN1CCCC1=O)NCCc1ccccc1 | -2.62%
O=C1NC(=O)N(c2ccccc2)C(=O)/C1=C/c1ccc([N+](=O)[O-])s1 | 93.8% (active)

SMILES | inhibition
CCNc1nc2[nH]c(=O)c3c(c2s1)OC(N)=C(C#N)C3c1cccs1 (stereo not given) | 56.6% (active)
O=C(CN1CCCCC1)Nc1ccc(Br)cc1C(=O)c1ccccc1Cl | 11.2%
CCC(=NCCc1ccccc1)c1c(O)n(C2CCCCC2)c(=O)[nH]c1=O | 21%
NC(=O)Cn1cc(C(=O)c2ccccc2F)c2ccccc21 | -6.3%
CCN(CC)P(=O)(Oc1cccc(C)c1)N(CC)CC | 22.5%
CN(C)C(=O)NC(O)C(Cl)(Cl)Cl (stereo not given) | -1.83%
CC(C)N(CC#CCC1(O)c2ccccc2-c2ccccc21)C(C)C | 2.06%
COc1ccc(NC(=O)N2CCC3(CC2)OCCO3)c(OC)c1 | -0.24%
O=C(Cc1ccccc1[N+](=O)[O-])N1CCN(Cc2ccc3c(c2)OCO3)CC1 | 48%
O=C1/C(=C\c2ccc3c(c2)OCO3)N2CCC1CC2 | 4.04%
CSC1=NP(=S)(SC)N(C)c2nc3n(c21)CCC3 (stereo not given) | 2.74%
CCCn1c(C(=O)c2ccccc2OC)nc2ccccc21 | 15%
CCCOC(=O)C1C2c3ccccc3C(c3ccccc32)C1C(=O)O (stereo not given) | -5.51%
C=CCN1C(=O)C2(C(C(=O)OCC)=C(N)Oc3c2c(=O)oc2ccccc32)c2ccccc21 (stereo not given) | -6.93%
COC(=O)C(c1ccccc1)N1CCCCCC1 (stereo not given) | -3.28%
CN(C)c1nc(N(C)C)nc(N(C#N)CCCl)n1 | -4.48%
O=C(Nc1cccc(OC(=O)N2CCCCC2)c1)N1CCOCC1 | 0.65%
Cc1ccccc1N1C(=O)NC(=O)/C(=C\c2cc(C)n(C)c2C)C1=O | 2.98%
OC(Cn1c2ccccc2c2ccccc21)C[n+]1ccccc1 (stereo not given) | 1.49%
N=c1ccccn1Cc1ccccc1 | -0.35%
